Measured values published in PubChem BioAssay (EPA / NIEHS).
Inconclusive results are not listed. Calls of active or inactive are those of the source. The calls were made as follows, unless noted: active = hit-call score of the fitted dose curve at least 0.9, where 1 is the maximum; inactive = score below 0.9.

Experiments:
[1] = IUF_NPC4_neurite_length_120hr: Leibniz Research Institute for Environmental Medicine (IUF) 120-hour Neuronal Morphology Assay for Neurite Length (NPC4) (AID 2284302)
How it was run: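 Human fetal neural progenitor spheres (0.3 mm) plated on poly-D-lysine/laminin in N2 differentiation medium, exposed from day 0 for 120 h with half-medium refresh at day 3, 37C. Mean neurite length (um) of TUBB3-positive neurons from skeletonized immunostaining images; DMSO ≤0.1%.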

[2] = IUF_NPC5_oligodendrocyte_differentiation_120hr: Leibniz Research Institute for Environmental Medicine (IUF) 120-hour Oligodendrocyte Differentiation Assay (NPC5) (AID 2284304; active = hit-call score of the fitted dose curve at least 0.9, where 1 is the maximum;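 also: primary human fetal neural progenitor spheres plated to migrate and differentiate; share of O4-positive cells among Hoechst nuclei found by CNN image analysis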)
How it was run: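 After plating on poly-D-lysine/laminin, fetal-derived hNPC spheres differentiated for 120 h at 37C in compound-containing N2 medium, refreshed by half on day 3. O4 immunostaining over Hoechst nuclei in the migration zone gave oligodendrocyte percentage relative to DMSO.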

[3] = IUF_NPC4_neurite_area_120hr: Leibniz Research Institute for Environmental Medicine (IUF) 120-hour Neuronal Morphology Assay for Neurite Area (NPC4) (AID 2284305; active = hit-call score of the fitted dose curve at least 0.9, where 1 is the maximum)
How it was run: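 Human fetal neural progenitor spheres (0.3 mm) plated on poly-D-lysine/laminin in N2 differentiation medium, exposed 120 h (7 concentrations, DMSO ≤0.1%, half-medium refresh day 3). Fixed, TUBB3 immunostained; mean neurite area per neuron by Omnisphero skeletonization.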

[4] = IUF_NPC2-5_cytotoxicity_72hr: Cytotoxicity Assessment at 72 hours in the Leibniz Research Institute for Environmental Medicine (IUF) Neural Progenitor Cell Migration and Differentiation Assay for Cytotoxicity (NPC2-5) (AID 2284306; active = hit-call score of the fitted dose curve at least 0.9, where 1 is the maximum;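 also: LDH release into supernatant measured by resorufin fluorescence marking membrane damage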)
How it was run: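 Human fetal primary neural progenitor spheres (0.3 mm) plated on poly-D-lysine/laminin in N2 differentiation medium, exposed from day 0 at 37C. LDH-dependent resazurin-to-resorufin fluorescence in supernatant at 72 h; 7 concentrations, DMSO at most 0.1%.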

[5] = IUF_NPC2-5_cell_number_120hr: Cell Number Assessment at 120 hours in the Leibniz Research Institute for Environmental Medicine (IUF) Neural Progenitor Cell Migration and Differentiation Assay (NPC2-5) (AID 2284308);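 also: count of Hoechst-stained nuclei in migration zone around plated human neural progenitor spheres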
How it was run: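 Seven-point serial dilutions plus solvent control were applied to plated 0.3 mm hNPC spheres at differentiation start, with medium half-replaced at day 3. Nuclei positive for Hoechst in the migration zone were enumerated at 120 h.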

[6] = IUF_NPC2-5_viability_120hr: Viability Assessment at 120 hours in the Leibniz Research Institute for Environmental Medicine (IUF) Neural Progenitor Cell Migration and Differentiation Assay (NPC2-5) (AID 2284312)
How it was run: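 Human fetal neural progenitor spheres (0.3 mm) plated on poly-D-lysine/laminin in N2 differentiation medium, exposed 120 h with half-medium refresh at day 3. Viability by alamar blue resazurin fluorescence; 7 concentrations, DMSO max 0.1%.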

[7] = IUF_NPC1_cytotoxicity_72hr: Cytotoxicity Assessment at 72 hours in the Leibniz Research Institute for Environmental Medicine (IUF) Neural Progenitor Cell Proliferation Assay (NPC1) (AID 2284332; active = hit-call score of the fitted dose curve at least 0.9, where 1 is the maximum;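 also: rising LDH signal means more cytotoxicity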)
How it was run: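 Spheres of primary human neural progenitors are plated one per well on day 0 in growth-factor medium and dosed at once. After three days at 37C, supernatant LDH is measured fluorimetrically via resazurin reduction.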

[8] = system: Brachyury (BRA) Protein Expression, Deisenroth Lab, TBXT (gene 6862); experiment: CCTE_Deisenroth_DEVTOX-GLR_legacy_Bra: (Legacy) CCTE's DevTox GLR-Endo Assay Evaluation of Brachyury (BRA) Protein Expression, Deisenroth Lab (AID 2284329)
How it was run: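 RUES2-GLR human pluripotent cells are differentiated for 48 h and receive two chemical exposures 24 h apart, at 10 concentrations from 1 nM to 200 uM. Cells are fixed, nuclei stained and imaged. Bra+ cells are those with mean Bra intensity over 5x BMAD above the pluripotent control median, expressed as a percentage of cell count, after subtracting the 0.2% DMSO control median.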

[9] = CCTE_Deisenroth_DEVTOX-GLR_legacy_CellCount: (Legacy) Viability Assessment in CCTE's DevTox GLR-Endo Assay, Deisenroth Lab (AID 2284331); conditions: actives raise or lower the signal
How it was run: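 Nuclei count by fluorescence high-content imaging (5 fields/well) after 48 h differentiation of RUES2-GLR cells. Two exposures, 24 h apart; 1 nM - 200 uM series; n=4. Bidirectional fit vs DMSO.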

[10] = system: SRY-box transcription factor 17 (SOX17) Protein Expression, Deisenroth Lab, SOX17 (gene 64321); experiment: CCTE_Deisenroth_DEVTOX-GLR_legacy_Sox17: (Legacy) CCTE's DevTox GLR-Endo Assay Evaluation of SRY-box transcription factor 17 (SOX17) Protein Expression, Deisenroth Lab (AID 2284341); conditions: actives raise or lower the signal
How it was run: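 RUES2-GLR human pluripotent cells, seeded 24 h, then differentiated 48 h in defined media with two chemical exposures 24 h apart (1 nM - 200 uM, 10 points). Sox17+ fraction from high-content fluorescence imaging; bidirectional fit versus 0.2% DMSO.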

[11] = system: SRY-box transcription factor 2 (SOX2) Protein Expression, Deisenroth Lab, SOX2 (gene 6657); experiment: CCTE_Deisenroth_DEVTOX-GLR_legacy_Sox2: (Legacy) CCTE's DevTox GLR-Endo Assay Evaluation of SRY-box transcription factor 2 (SOX2) Protein Expression, Deisenroth Lab (AID 2284346)
How it was run: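 RUES2-GLR human pluripotent cells were differentiated for 48 h with two chemical doses 24 h apart, over 1 nM-200 uM. Sox2+ cells were those above 5x BMAD of the endoderm-control median; percent Sox2+ minus the 0.2% DMSO median was used, from n=4 replicates.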

[12] = system: SRY-box transcription factor 2 (SOX2) Protein Expression, Deisenroth Lab, SOX2 (gene 6657); experiment: CCTE_Deisenroth_DEVTOX-GLR_Endo_SOX2: CCTE's DevTox GLR-Endo Assay Evaluation of SRY-box transcription factor 2 (SOX2) Protein Expression, Deisenroth Lab (AID 2284412; active = hit-call score of the fitted dose curve at least 0.9, where 1 is the maximum)
How it was run: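 RUES2-GLR human pluripotent cells were seeded 24 h, then differentiated 48 h with two chemical exposures 24 h apart. Cells were fixed, nuclei stained and imaged by high-content microscopy. Endpoint is %SOX2+ cells over cell count, minus 0.2% DMSO control; 10-point series 1 nM–200 uM.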

[13] = system: SRY-box transcription factor 17 (SOX17) Protein Expression, Deisenroth Lab, SOX17 (gene 64321); experiment: CCTE_Deisenroth_DEVTOX-GLR_Endo_SOX17: CCTE's DevTox GLR-Endo Assay Evaluation of SRY-box transcription factor 17 (SOX17) Protein Expression, Deisenroth Lab (AID 2284413)
How it was run: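 RUES2-GLR human pluripotent cells were differentiated toward endoderm for 48 h and received two compound doses 24 h apart (1 nM - 200 uM, 10 points). High-content imaging of fixed cells gave the percent SOX17+ cells per cell count, expressed as percent change versus 0.2% DMSO.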

[14] = system: Brachyury (BRA) Protein Expression, TBXT (gene 6862); experiment: CCTE_Deisenroth_DEVTOX-GLR_Endo_BRA: CCTE's DevTox GLR-Endo Assay Evaluation of Brachyury (BRA) Protein Expression, Deisenroth Lab (AID 2284417)
How it was run: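 RUES2-GLR human pluripotent cells, seeded 24 h, then differentiated 48 h in defined media with two chemical exposures 24 h apart (10-point series, 1 nM - 200 uM). Fixed, nuclear-stained, imaged; endpoint is percent BRA+ cells minus 0.2% DMSO control.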

[15] = CCTE_Deisenroth_DEVTOX-GLR_Endo_CellCount: Viability Assessment in CCTE's DevTox GLR-Endo Assay, Deisenroth Lab (AID 2284420)
How it was run: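 Measured 48 h after dosing: fluorescent nuclei counted by imaging in human RUES2-GLR cells under defined differentiation media, tested at 1 nM - 200 uM. Values are percent cell-count change relative to 0.2% DMSO.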

[16] = system: SRY-box transcription factor 2 (SOX2) Protein Expression, Deisenroth Lab, SOX2 (gene 6657); experiment: CCTE_Deisenroth_DEVTOX-GLR_Pluri_SOX2: CCTE's DevTox GLR-Pluri Assay Evaluation of SRY-box transcription factor 2 (SOX2) Protein Expression, Deisenroth Lab (AID 2284428)
How it was run: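 Percent SOX2+ RUES2-GLR cells, determined by fluorescence microscopy after 48 h and two 24-h-interval chemical exposures spanning 1 nM–200 uM, served as the endpoint. Values are expressed relative to 0.2% DMSO; total cell counts assessed viability.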

[17] = system: Brachyury (BRA) Protein Expression, Deisenroth Lab, TBXT (gene 6862); experiment: CCTE_Deisenroth_DEVTOX-GLR_Pluri_BRA: CCTE's DevTox GLR-Pluri Assay Evaluation of Brachyury (BRA) Protein Expression, Deisenroth Lab (AID 2284429; active = hit-call score of the fitted dose curve at least 0.9, where 1 is the maximum)
How it was run: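 RUES2-GLR human pluripotent cells differentiated 48 hours with two chemical exposures 24 hours apart, 10-point series 1 nM–200 uM. Fixed, nuclear-stained, imaged; endpoint is percent BRA+ cells minus 0.2% DMSO control.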

[18] = CCTE_Deisenroth_DEVTOX-GLR_Pluri_CellCount: Viability Assessment in CCTE's DevTox GLR-Pluri Assay Evaluation of Total Cell Counts, Deisenroth Lab (AID 2284430)
How it was run: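 RUES2-GLR human pluripotent cells, seeded 24 h, then differentiated 48 h with two chemical exposures 24 h apart; 10-point series 1 nM - 200 uM. Fixed, nuclear-stained, imaged (5 fields/well); nuclei count as % change vs 0.2% DMSO.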

| Structure (SMILES) | AC50 [1] | AC50 [2] | AC50 [3] | AC50 [4] | AC50 [5] | AC50 [6] | outcome [7] | outcome [8] | AC50 [9] | AC50 [10] | outcome [11] | outcome [12] | AC50 [13] | AC50 [14] | AC50 [15] | AC50 [16] | AC50 [17] | outcome [18] |
| --- | --- | --- | --- | --- | --- | --- | --- | --- | --- | --- | --- | --- | --- | --- | --- | --- | --- | --- |
| CN(C)CCCn1cc(C2=C(c3c[nH]c4ccccc34)C(=O)NC2=O)c2ccccc21 | 4.06 µM (active) | 0.746 µM (active) | 7.2 µM (active) | 13.9 µM (active) | 2.31 µM (active) | 6.01 µM (active) | inactive |  |  |  |  |  |  |  |  |  |  |  |
| Oc1cc(O)c2c(c1)O[C@H](c1ccc(O)c(O)c1)[C@@H](O)C2 |  |  |  |  |  |  |  | inactive | 167 µM (active) | 144 µM (active) | inactive | inactive | 146 µM (active) | 0.000133 µM (active) | 167 µM (active) | 5.13 µM (active) | 157 µM (active) | inactive |
